Rows were chosen to be rich in hits. Some 3% of all compounds tested hit in one or more screens of this group.
PPC-1+TRAIL kill – compounds killing PPC-1 cancer cells with TRAIL present, primary screen, TRAIL potentiator project, ATPLite luminescence, uHTS; PPC-1 cells + TRAIL, ATPLite viability luminescence; cell killing (% activity), % at 4 µM or 5 µM; hit rate 0.41% among 220,000; AID 1443, 2008;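 active = cell killing above 50% in the first pass at 4 µM, then a duplicate retest at 5 µM averaging 50% or more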
SENP8 block-1 – SENP8 protease inhibitors, primary screen, biochemical, luminescence; Sentrin-specific protease 8 (Homo sapiens), Q96LD8; purified SENP8, Z-RLRGG-aminoluciferin cleavage; inhibition, % at 10 µM; hit rate 1.2% among 330,000; AID 2540, 2010; in the data active = inhibition above about 50%
TRAIL sens C8 – viability loss with TRAIL in NB7+C8 cells, primary screen, TRAIL sensitizer project, cell-based, ATPlite luminescence; hit rate 1% among 360,000; inhibition (viability loss, TRAIL sensitization), % at 10 µM;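 active = compounds causing at least 50% loss of cell viability in the single-dose screen, relative to plate controls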
SENP8 block-2 – human SENP8 protease inhibitors, primary screen, biochemical, fluorescence, Nedd8 protein substrate, uHTS. recombinant SENP8. inhibition, % at 20 µM. hit rate 0.64% among 360,000. AID 602440, 2012; in the data active = inhibition mostly above about 40%, no sharp cut-off; inactive = mostly below about 27%
SENP7 block – SENP7 protease inhibitors, primary screen, biochemical, luminescence, uHTS; Sentrin-specific protease 7 (Homo sapiens), Q9BQF6; recombinant SENP7, Z-RLRGG-aminoluciferin luminescence, 40 min; inhibition, % at 5 µM; hit rate 1.5% among 330,000; AID 434973, 2010;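 active = inhibition above about 50% at the single test dose, limit read from the data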
SENP6 block – SENP6 protease inhibitors, primary screen, biochemical, luminescence, uHTS; hit rate 1.8% among 330,000; Recombinant SENP6 catalytic domain, aminoluciferin luminescence; inhibition, % at 10 µM; Sentrin-specific protease 6 (Homo sapiens), Q9GZR1;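 active = inhibition above about 50% at the single tested dose, limit read from the data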
Target sequence (Q9GZR1 628-1112 limits assumed): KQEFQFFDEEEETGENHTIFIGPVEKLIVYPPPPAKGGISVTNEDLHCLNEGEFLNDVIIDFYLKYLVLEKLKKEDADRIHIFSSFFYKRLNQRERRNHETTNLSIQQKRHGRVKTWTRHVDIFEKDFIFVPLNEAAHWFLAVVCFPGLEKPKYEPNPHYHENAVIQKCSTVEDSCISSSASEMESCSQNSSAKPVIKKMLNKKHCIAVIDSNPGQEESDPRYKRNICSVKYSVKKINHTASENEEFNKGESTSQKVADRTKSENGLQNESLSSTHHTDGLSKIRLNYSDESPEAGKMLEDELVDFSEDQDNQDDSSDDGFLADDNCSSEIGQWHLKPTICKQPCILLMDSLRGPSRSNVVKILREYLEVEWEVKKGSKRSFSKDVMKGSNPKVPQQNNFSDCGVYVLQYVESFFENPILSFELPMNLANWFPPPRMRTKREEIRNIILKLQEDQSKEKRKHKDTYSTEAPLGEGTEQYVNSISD
A number is an active result; n = inactive; x = not tested or not shown.

SMILES | PPC-1+TRAIL kill | SENP8 block-1 | TRAIL sens C8 | SENP8 block-2 | SENP7 block | SENP6 block
CC1=NN(c2ccccc2)C(=O)C1=Cc1ccccc1 | x | x | n | 50 | x | x
O=C(/C=C/c1ccc2c(c1)OCO2)Nc1c(C(=O)O)[nH]c2ccccc12 | n | n | 52 | n | n | n
O=c1c2c([nH]n1-c1ccccc1)CCSC2 | x | n | n | 46 | n | n
COc1ccc(OCC(=O)Nc2cccc(-c3nc4ccccc4o3)c2)cc1 | n | n | n | n | n | n
CCOC(=O)c1sc2nc(-c3ccccc3)ccc2c1N | 58.1 | n | 77.0 | n | n | n
COc1ccc(CCNC(=O)C2CCN(Cc3nc(-c4cccc(Cl)c4)oc3C)CC2)cc1OC | n | n | 54 | n | n | n
Clc1ccc(-c2nnc(-c3cccnc3)o2)cc1 | x | n | n | n | n | n
CC(C)C(=O)Nc1ccc(NC(=O)c2ccccn2)cn1 | n | n | 48 | n | n | n
COC(=O)c1ccc(NC(C)=O)cc1O | n | x | x | x | x | x
CCc1ccc2nc(N(CCCN(C)C)C(=O)c3ccc(S(=O)(=O)N4CCCc5ccccc54)cc3)sc2c1 | x | n | 67.5 | n | n | n
Nc1ccc(S(=O)(=O)c2ccc(N3CCOCC3)c(N)c2)cc1 | x | x | n | n | x | x
O=C1NN(c2cccc(Br)c2)C(=O)/C1=C/c1ccc(-c2cc([N+](=O)[O-])ccc2O)o1 | n | n | n | 51 | n | n
CC(=O)OC(C)C1C2=C(C(=O)CC1(C)O)C(=O)c1c(ccc(-c3ccc4c(c3O)C(=O)C3=C(C4=O)C(C(C)OC(C)=O)C(C)(O)CC3=O)c1O)C2=O (configuration not stated) | x | x | n | 49 | x | x
O=C(O)c1cc(-c2ccc3ccccc3n2)nc2ccccc12 | x | n | 78 | n | n | n
Cc1ccc(N=Cc2cccc(O)c2O)c(C)c1 | n | n | n | 110 | n | n
O=C(NCCc1ccccc1)C(c1cccs1)N(C(=O)CCl)c1ccc(Cl)cc1 (configuration not stated) | n | n | 96 | n | n | n
C=C(C)C1CC=C(C)/C(=N/NC(=O)COc2ccccc2Cl)C1 (configuration not stated) | n | n | n | n | n | n
Cc1cccc(C)c1N1CCN(C(c2cc3ccccc3o2)c2nnnn2C(C)(C)C)CC1 (configuration not stated) | x | x | n | n | x | x
O=C(Nc1ccc(S(=O)(=O)N2CCCC2)cc1)c1cncc(Br)c1 | x | n | n | n | n | n
O=[N+]([O-])c1cnc2nc(-c3ccncc3)nn2c1O | n | 93 | n | n | 96 | 99
CCCCNC(=S)N/N=C/c1sccc1C | n | n | n | n | n | n
CCc1cc2c(=O)c(-c3cnn(-c4ccccc4)c3)c(C)oc2cc1OCC(=O)Nc1ccc(F)c(F)c1 | n | n | 52 | n | n | n
CCOc1ccc(/C=C/C(=O)Nc2cccc(C(C)=O)c2)cc1 | n | n | 55 | n | n | n
Cc1ccc(C(=O)OCC(=O)Nc2sc3c(c2C#N)CCC3)cc1 | n | n | n | n | n | n
O=C(Nc1ccc(F)cc1)c1nc(S(=O)(=O)Cc2ccccc2)ncc1Cl | x | n | 92 | n | n | n
SMILES | PPC-1+TRAIL kill | SENP8 block-1 | TRAIL sens C8 | SENP8 block-2 | SENP7 block | SENP6 block
O=C(CSc1ccccn1)Nc1nonc1[N+](=O)[O-] | x | n | 54 | n | n | n
CCOC(=O)c1sc(NC(C)=O)cc1C | n | n | n | n | n | n
COCCNC(=O)C(c1ccc(Cl)cc1)N(CCOC)C(=O)CCC(=O)Nc1ccccn1 (configuration not stated) | x | n | n | n | n | n
COc1ccc(C(=O)C[C@@H]2OC[C@H](C(C)C)N2S(=O)(=O)c2ccc(C)cc2)cc1OC | x | x | n | n | x | x
Cn1c(N/N=C/c2cc3ccccc3nc2Cl)nc2ccccc21 | n | n | 87.7 | n | n | n
CCOC(=O)C1=C(CBr)NC(=O)NC1C (configuration not stated) | n | n | n | n | n | n
O=C(Nc1nc2ccccc2[nH]1)C12CC3CC(CC(C3)C1)C2 | n | n | 70 | n | n | n
Cc1cc(N/N=C/c2ccccc2Cl)nc(NCc2ccccc2)n1 | n | n | 57.3 | n | n | n
Cc1cnc(-c2nc3ccccc3n2C(C(=O)NC(C)(C)C)c2ccncc2)cn1 (configuration not stated) | x | x | n | n | x | x
CN(c1cccc(Cl)c1)S(=O)(=O)c1cccc(C(=O)Nc2nc3ccccc3[nH]2)c1 | n | n | n | n | n | n
CN(C)c1ccc(CNc2nc3ccccc3s2)cc1 | x | 53.6 | x | x | 95.2 | 81.7
Cc1csc(NC(=O)/C=C/c2ccc3c(c2)OCO3)n1 | 57 | n | 71 | n | 61 | 77
O=S(=O)(c1ccc(NC(=S)NCc2ccc(F)cc2)cc1)N1CCOCC1 | x | n | n | n | n | n
CC(C)c1ccccc1NS(=O)(=O)c1cccs1 | x | n | n | n | n | n
O=C1c2ccccc2/C(=C\C#Cc2ccccn2)N1c1ccccc1 | x | n | 74 | n | n | n
O=C(CCn1ccnc1)Nc1ccc2ccccc2c1 | n | n | n | n | n | n
CC(C)C(C)(C#N)NC(=O)CSc1nc2scc(-c3ccc(F)cc3)c2c(=O)n1Cc1ccccc1 (configuration not stated) | n | n | n | n | n | n
Oc1cccc(-c2nnc(-c3cccc(O)c3)nn2)c1 | x | x | 88 | n | x | x
CC(=O)c1cccc(NC(=O)c2cnn(-c3ccccc3)c2C)c1 | x | n | n | n | n | n
CC1(C)CCCC(C)(C)N1CC(O)COCCOc1ccc(Br)cc1 (configuration not stated) | n | n | n | n | n | n
Cc1ccc(-n2nnnc2SCC(=O)N2CCc3ccccc3C2)cc1 | n | n | n | 41 | n | n
O=C(CNC(=O)c1cccnc1)N=Nc1c(O)[nH]c2c(Br)cc(Br)cc12 | x | n | n | 44 | n | n
CC1=NN(c2ccc(C(=O)O)cc2)C(=O)/C1=C\c1ccc(OC(=O)c2cccs2)cc1 | n | n | n | 61 | n | n
CC(Sc1nnnn1C1CCCC1)C(=O)Nc1cccc(S(=O)(=O)N2CCOCC2)c1 (configuration not stated) | x | n | n | n | n | n

Compound activity as filed in PubChem.
